tim23-1 inh: tim23-1 yeast growth inhibition. S. cerevisiae tim23-1 growth, BacTiter-Glo luminescence, 24 h. inhibition, % at 20 µM. hit rate 1.3% among 330,000;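 active = growth inhibition of the mutant yeast at or above 50%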;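 note: temperature-sensitive mutant grown at 25 °C; plate controls were DMSO-treated mutant yeast for no effect and medium wells lacking yeast for full effect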
TIM10 inh: TIM10 yeast growth inhibition; S. cerevisiae TIM10 strain growth, BacTiter-Glo luminescence, 24 h; inhibition, % at 10 µM; hit rate 1.4% among 330,000;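 active = inhibition of 40% or more at the single tested concentration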;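 note: wild-type TIM10 isogenic control strain grown at permissive 25 °C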
Calb FLC: affects C. albicans growth with fluconazole; AID 1979; growth inhibition, % (concentration not given with the values); C. albicans CaCi-2 (fluconazole-resistant clinical isolate) + fluconazole, Alamar Blue growth, 48 h; hit rate 0.57% among 300,000;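 active = growth inhibition above about 58% in most replicates, limit read from the data, passing the limit was not always enough; inconclusive = exactly half the replicates above a set limit; inactive = most replicates below a set limit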;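 note: all wells also contain fluconazole at 8 µg/ml as a sub-toxic cotreatment; 0% = median of DMSO wells and 100% = median of geldanamycin control wells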
tim10-1 inh: inhibits growth of tim10-1 mutant yeast; AID 463190; inhibition, % at 20 µM; S. cerevisiae tim10-1 ts strain growth, BacTiter-Glo, 24 h; hit rate 2.2% among 330,000;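 active = inhibition of at least 40%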;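 note: mutant grown at 25 °C; 0% = DMSO wells with yeast and 100% = wells holding no yeast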
PfHsp90 yeast 2: inhibits growth of yeast expressing Plasmodium falciparum Hsp90; inhibition, % at 9.4 µM; hit rate 0.32% among 310,000; S. cerevisiae expressing PfHsp90, BacTiter-Glo ATP, 48 h; yeast lacking PDR1 and PDR3 efflux regulators;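 active = every replicate shows inhibition above about 80%, whatever the replicate mean, limit read from the data; inconclusive = mean inhibition reaches the set limit but some replicate falls short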;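 note: 0% = DMSO neutral controls and 100% = 20 µM radicicol positive controls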
SKKanGAS inh: blocks kanamycin growth of S. pyogenes SKKanGAS strain; BacTiter-Glo, 6 h; inhibition, % at 7.5 µM; hit rate 1.3% among 300,000;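 active = mean replicate score, as percent of positive control median, at least 50; inconclusive = mean below 50 but one replicate at or above 50; inactive = mean and every replicate below 50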;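 note: strain carries kanamycin resistance gene driven by streptokinase promoter and grows in 40 µg/ml kanamycin; loss of luminescence reflects streptokinase promoter inhibition or plain growth inhibition; 0% = median of DMSO wells and 100% = positive control at its reference dose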
tim10-1 conf: confirmation of tim10-1 mutant yeast growth inhibitors; shares compounds with tim10-1 inh; S. cerevisiae tim10-1 ts strain growth, BacTiter-Glo, 24 h; inhibition, % at 20 µM; hit rate 56% among 7,400; AID 463213;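 active = inhibition of yeast growth at or above a set limit in either of two repeat tests at 20 µM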;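 note: tim10-1 mutant grown at permissive 25 °C to find synthetic lethal compounds; 0% = DMSO yeast wells and 100% = medium wells without yeast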
* = called active by the depositor; ? = inconclusive; . = no result shown. The list is not random: actives were taken first. Their share in the collection is about 4.7%.

SMILES	tim23-1 inh	TIM10 inh	Calb FLC	tim10-1 inh	PfHsp90 yeast 2	SKKanGAS inh	tim10-1 conf
NNC(=O)c1cccc(COc2ccccc2Br)c1	43	39	-20	41*	5	-4	16
O=C(N/N=C/c1ccccc1Cl)c1ccncc1	9	0	1	-13	-7	-3	.
CCCCC(=O)N1CCN(c2nc3ccc(Cl)cc3s2)CC1	21	6	0	-7	-6	-2	.
O=C(O)c1ccccc1C(=O)N1N=C2/C(=C/c3cccc([N+](=O)[O-])c3)CCCC2C1c1cccc([N+](=O)[O-])c1 (stereo not given)	20	21	0	44*	12	14	31
CCOC(=O)c1ccc(NC(=O)CC2COc3ccccc3O2)cc1 (stereo not given)	47	22	1	41*	-26	-2	29
O=C(Nc1cccc2cccnc12)c1ccc2c(c1)OCCO2	41	12	-2	41*	1	8	30
O=C(COC(=O)C1CC2C=CC1C2)Nc1cccc(S(=O)(=O)N2CCCCCC2)c1 (stereo not given)	37	38	11	49*	1	-8	30
CC1CN(C(=O)CCC(=O)NCc2ccccc2)c2ccccc2O1 (stereo not given)	18	0	30	21	-12	0	.
CCOc1ccc(OCc2ccc(C(=O)N3CCCC(C)C3)cc2)cc1 (stereo not given)	33	7	-21	41*	-10	-7	17
O=S(=O)(NCCSCc1ccc(Cl)cc1Cl)c1ccc2c(c1)OCCO2	28	19	-4	45*	-26	-10	34*
CN(CC(=O)Nc1n[nH]c(=S)s1)S(=O)(=O)c1cccc2cccnc12	-1	8	-10	-9	2	4	.
Cn1nnnc1SC1CC(=O)N(c2ccccc2)C1=O (stereo not given)	32	11	-22	21	8	18	.
COCCCNC(=O)c1c(N)n(/N=C/c2cccs2)c2nc3ccccc3nc12	15	28	2	42*	1	3	-3
N/C(=N\OC(=O)/C=C/c1ccccc1Cl)c1cccnc1	12	4	2	14	.	-6	.
Cc1ccnc(NC(=O)C23CC4CC(CC(C4)C2)C3)c1	38	22	-15	49*	-14	-7	34*
CCN(CC)C(=O)Cn1nc(-c2ccc(Cl)cc2)c2ccccc2c1=O	18	10	1	27	-2	-5	.
CCOc1ccccc1-c1nc(CN2CCN(C(=O)c3ccco3)CC2)c(C)o1	39	16	-12	41*	12	1	22
CCCS/C(N)=N/N=C/c1cc(C)ccc1O	44	8	7	27	28	1	.
NNC(=O)c1cccc(COc2ccc3c(c2)CCC3)c1	48	25	-25	47*	2	10	19
Cc1ccc(NS(=O)(=O)c2ccc(CCC(=O)NCc3ccccn3)cc2)cc1	-5	-17	-5	-12	-6	0	.
NS(=O)(=O)c1ccc(CCNC(c2ccccc2)c2ccccc2)cc1	4	21	-1	13	2	1	.
CCC(=O)Nc1sc2c(c1C#N)CCC2	5	-1	1	6	-41	7	.
Cc1ccc(-c2cc(-c3ccccc3)nc(N/N=C/c3cccnc3)n2)cc1	16	16	16	44*	-2	.	25
COC(=O)c1ccsc1NC(=O)CCS(=O)(=O)c1ccccc1	41	6	40	42*	4	16	21
COc1cc2c(cc1NC(=O)CSc1nc3ccccc3[nH]1)oc1ccccc12	34	23	-4	41*	-30	6	-8
SMILES	tim23-1 inh	TIM10 inh	Calb FLC	tim10-1 inh	PfHsp90 yeast 2	SKKanGAS inh	tim10-1 conf
Nc1ccn(CC(=O)NCCc2ccccn2)c(=O)n1	-14	5	.	-14	-2	.	.
Cc1cc(Cl)ccc1NC(=S)NCCC(c1ccccc1)c1ccccc1	12	30	-16	40*	-25	66*	15
Cn1ccnc1COc1ccc(/C=N/O)cc1	-4	-1	-8	-2	12	4	.
Cc1c(Cl)cccc1NC(=O)c1nc(C)n(-c2cc(OC(C)C)c(Cl)cc2Cl)n1	26	30	9	43*	2	23	26
COc1ccc(CN(C2CCCC2)S(=O)(=O)c2ccc(-n3cnnn3)cc2)cc1OC	-4	-13	67	28	11	2	.
CC(C)OC(=O)/C(C#N)=C/c1c[nH]c2ccccc12	32	10	-8	42*	-11	-16	28
CCN(CC)CCCNC1=C(Cl)C(=O)c2ccccc2C1=O	8	1	-10	17	.	11	.
O=C(Nc1ccccc1Cl)C(Cl)C(=O)c1ccccc1 (stereo not given)	39	25	.	42*	0	.	31*
Cc1ccc(C(=O)NNC(=O)CCCCC(=O)NNC(=O)c2ccc(C)cc2)cc1	5	3	-4	7	4	0	.
CC(C)(C)Nc1nc(SCC(=O)Nc2ccccc2)nc(N2CCOCC2)n1	18	13	2	46*	4	-2	-6
O=S(=O)(c1ccc2c(c1)CCCN2)N1CCCC2CCCCC21 (stereo not given)	45	18	2	47*	-11	12	26
CCC1CCCCN1c1cc(C)nc2cc(-c3cccc(C)c3)nn12 (stereo not given)	21	23	-5	42*	-25	57*	9
CCCC(=O)Nc1cc(-c2nnc(OC)c3ccccc23)ccc1N1CCCCC1	37	39	?	49*	.	19	26
CCOC(=O)C1=CN(C(C)C)CCC1=O	.	.	.	.	5	.	.
COC(C(=O)Nc1ccnn1C1CCN(Cc2ccccn2)CC1)c1ccccc1 (stereo not given)	-11	-2	3	-20	2	3	.
Cc1ccc2c(c1)c1c3n2CCN(C(=O)CCl)C3CCC1 (stereo not given)	22	6	-14	43*	14	-1	30
CCCc1c(O)nc(SC2CC(=O)N(c3ccc(C)c(Cl)c3)C2=O)[nH]c1=O (stereo not given)	21	2	-5	3	.	-3	.
COc1ccc(OCC(=O)Nc2cc(OC)ccc2N2CCCCC2)cc1	1	-21	1	-2	-3	6	.
Cc1cccc(C(=O)NCC(=O)OCC(=O)c2ccc(Cl)s2)c1	7	5	-7	3	3	-2	.
Cc1cc(=O)oc2cc(OCC(=O)NC3(C#N)CCCCC3)c(Cl)cc12	21	11	.	26	4	.	.
Cn1c(=O)c2c(nc(SCCN3CCOCC3)n2Cc2cccc3ccccc23)n(C)c1=O	29	23	24	44*	.	-1	27
COc1ccccc1C/C(N)=N/OC(=O)c1ccco1	43	29	1	50*	-9	0	38*
N#CCCN(Cc1ccccc1)C(=O)c1nccnc1C(=O)O	8	7	-4	-16	-8	2	.

High-throughput results as filed in PubChem BioAssay.
